CCT chaperon mod: High-Throughput Screening for Modulators of Cytosolic Chaperonin Activity; purified chaperonin ATPase assay, HTRF ADP detection, 30 min; activity change, % (concentration not given with the values), hits read low; hit rate 0.3% among 360,000; in the data active = activity change below about -30%; also: % is scaled to controls: 0 for no effect and ±100 for the full control effect
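Nucleotide hydrolysis assay: TRiC at 20–40 nM final (set by batch activity) with 10 uM ATP, 30 min at 37 °C, in presence of 76 uM compound. Detection by competitive ADP HTRF, 30 min ambient.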
MmCpn inh: Inhibitors of TCP-1 ring complex (TRiC) of Methanococcus maripaludis (MmCpn): qHTS. Potency, µM (titrated, usually from 76.9 µM), for the others: top-dose activity, negative = inhibition, actives largely listed as inhibitors. AID 504842, 2011. purified Mm-Cpn ATPase, ADP Transcreener TR-FRET. Chaperonin Mm-Cpn (Methanococcus maripaludis). hit rate 0.031% among 330,000; also: potency is read from the fitted curve at half-maximal effect; % is scaled to controls: 0 for no effect and ±100 for the full control effect; nearly all actives have a fitted effect of over 80% in size
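Purified archaeal Mm-CPN (25nM final) preincubated 10 min at 37degC with compound, then 10uM ATP for 30 min at 37degC; ADP measured by HTRF Transcreener TR-FRET; buffer 30 mM TRIS pH 7.4, 100mM KCl, 5mM MgCl2, 1mM DTT.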
pAkt inh: HTS Assay for Inhibitors of Akt Phophorylation: Primary Screen; activity change, % for hits at 50 µM; Neuro2A IGF-stimulated pAkt S473 HTRF, 20 min; active compounds read low; hit rate 0.32% among 360,000; in the data active = activity change below about -80%; also: % is scaled to controls: 0 for no effect and ±100 for the full control effect
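Single-point screen (50 µM final compound) in Neuro2A cells stimulated 20 min with 6 nM IGF at 37 deg C. After lysis, Ser473-phosphorylated Akt read by HTRF (ex 330 nm, em 615/665 nm) as the 665/615 ratio.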
GRP78 ERSR act: qHTS for Inducers of the Endoplasmic Reticulum Stress Response (ERSR) in Human Glioma: qHTS; U87-MG GRP78 promoter luciferase reporter, 16 h; Potency, µM, for the others: at the highest dose activation, most hits filed as activators; hit rate 0.02% among 420,000; also: potency is read from the fitted curve at half-maximal effect; series mostly up to about 76 µM; % of control where 0% means no effect; nearly all actives have a fitted effect of over 35% in size
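Stably transfected U87-MG glioma cells carrying a GRP78-based luciferase sensor; 16 h compound incubation. Luminescence end-point read 10 min after Bright-Glo addition at room temperature.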
GLS inhibitor: qHTS for Inhibitors of Glutaminase (GLS). GLS enzymatic activity, qHTS titration. Potency, µM (doses to about 45.5 µM), inactives show at the highest dose activity change, negative = inhibition, most hits filed as inhibitors. hit rate 0.21% among 410,000; also: potency is read from the fitted curve at half-maximal effect; % is scaled to controls: 0 for no effect and ±100 for the full control effect
Target sequence (O94925 whole entry, looked up): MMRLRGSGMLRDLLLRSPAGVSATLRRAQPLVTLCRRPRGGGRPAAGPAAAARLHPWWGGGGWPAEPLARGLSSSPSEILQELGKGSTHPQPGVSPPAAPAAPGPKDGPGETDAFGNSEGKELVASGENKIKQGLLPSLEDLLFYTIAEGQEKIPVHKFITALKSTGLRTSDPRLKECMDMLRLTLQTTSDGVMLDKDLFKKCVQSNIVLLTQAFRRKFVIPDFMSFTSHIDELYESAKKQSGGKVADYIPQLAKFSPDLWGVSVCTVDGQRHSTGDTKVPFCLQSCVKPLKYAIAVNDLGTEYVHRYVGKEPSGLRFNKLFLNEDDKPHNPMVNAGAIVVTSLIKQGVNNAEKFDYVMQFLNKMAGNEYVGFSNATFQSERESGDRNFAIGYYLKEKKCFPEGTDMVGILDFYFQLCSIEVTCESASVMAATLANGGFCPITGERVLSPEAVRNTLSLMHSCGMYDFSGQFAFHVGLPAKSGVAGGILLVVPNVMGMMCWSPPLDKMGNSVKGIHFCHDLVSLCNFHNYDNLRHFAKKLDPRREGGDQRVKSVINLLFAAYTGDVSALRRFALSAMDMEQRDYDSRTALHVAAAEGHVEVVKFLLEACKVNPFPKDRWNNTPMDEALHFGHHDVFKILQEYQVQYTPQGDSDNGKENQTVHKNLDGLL
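Coupled fluorescence readout: glutamate oxidase/HRP/Amplex Red detect glutamate formed by hKGA from L-glutamine (1 mM solution added). Buffer 45 mM KH2PO4 pH 8.2, 0.02% Tween-20; reads at t0 and 30 min RT.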
mIDH1 inhibitor: qHTS for Inhibitors of mutant isocitrate dehydrogenase 1 (IDH1): qHTS; Isocitrate dehydrogenase [NADP] cytoplasmic (Homo sapiens), O75874; IDH1-R132H enzyme, NADPH consumption, diaphorase/resazurin fluorescence; Potency, µM (top dose mostly 76.6 µM), inactives show top-dose activity change, negative = inhibition, most hits filed as inhibitors; hit rate 0.093% among 390,000; AID 602179, 2012; also: potency is read from the fitted curve at half-maximal effect; % is scaled to controls: 0 for no effect and ±100 for the full control effect; nearly all actives have a fitted effect of over 65% in size
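IDH1-R132H (0.5 ug/mL dispensed) in pH 7.5 Tris buffer was preincubated 30 min with compound, then given a substrate mix of 0.016 mM NADPH and 2 mM alpha-KG for 80 min at room temperature; remaining NADPH was read by diaphorase/resazurin fluorescence.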
An asterisk follows results filed as active. Shown are actives, neighbours in structure and some others; about 0.85% of the full set was active somewhere. Unless noted, calls follow the shape of the dose curve; as a rule, active = well fitted curve in the direction sought with a large enough effect; inconclusive = small, poorly fitted or top-dose-only effect, or another doubt; inactive = no such curve, though single readings can be large; an effect the other way counts as inactive or inconclusive.

`CCOC(=O)c1c(C)nc2sc3c(c2c1-c1ccc(OC)cc1)NC(c1ccccc1)NC3=O` (configuration not stated) gave CCT chaperon mod 1.0, MmCpn inh 1.3%, pAkt inh inactive, GRP78 ERSR act -0.8%, GLS inhibitor 4.3% and mIDH1 inhibitor -13.1%.
Screening COc1ccnc2c1c(=O)n(Cc1ccc(Cl)cc1Cl)c(=O)n2C returned CCT chaperon mod 0.7, MmCpn inh -16.0%, pAkt inh inactive, GRP78 ERSR act -2.3%, GLS inhibitor 11.2µM* and mIDH1 inhibitor 4.2%.
`Cc1ccc(C(O)(C(=O)NNc2ccccn2)c2ccc(C)cc2)cc1` gave CCT chaperon mod -2.0, MmCpn inh 2.3%, pAkt inh inactive, GRP78 ERSR act -3.6%, GLS inhibitor 12.6µM* and mIDH1 inhibitor 1.2%.
For O=C(c1ccc(F)cc1)C1CCN(C(=O)Nc2ccc(F)cc2)CC1 the results were CCT chaperon mod -33.9*, MmCpn inh 3.1%, pAkt inh inactive, GRP78 ERSR act -5.2%, GLS inhibitor -9.8% and mIDH1 inhibitor 4.7%.
For O=[N+]([O-])c1cc(Cl)ccc1N1CCCCC1 the results were CCT chaperon mod -5.2, MmCpn inh 1.7%, pAkt inh inactive, GRP78 ERSR act 0.6%, GLS inhibitor -10.8% and mIDH1 inhibitor 1.6%.
`S=c1[nH]nc(-c2ccccc2)n1/N=C/c1ccc(Cl)cc1` gave CCT chaperon mod 1.7, MmCpn inh 1.1%, pAkt inh inactive, GRP78 ERSR act -1.9%, GLS inhibitor 15.8µM* and mIDH1 inhibitor -2.6%.
`COc1cccc(/C=C2\Oc3cc(OCC(=O)N4CCCC4)ccc3C2=O)c1OC` gave CCT chaperon mod -0.3, MmCpn inh -12.2%, GRP78 ERSR act -0.9%, GLS inhibitor -0.9% and mIDH1 inhibitor -4.9%.
`CCOc1ccc(NC(=O)N2CCC(C(=O)c3ccc(F)cc3)CC2)cc1` gave CCT chaperon mod -2.0, MmCpn inh -0.4%, pAkt inh inactive, GRP78 ERSR act -1.6%, GLS inhibitor 1.4% and mIDH1 inhibitor 6.1%.
Screening COc1ccccc1C(=O)N[C@@H]1c2ccccc2C2(CCN(Cc3ccc(C)o3)CC2)[C@H]1O returned GRP78 ERSR act -4.4%.
Oc1ccc(Nc2nc(-c3cccnc3)cs2)cc1 was read as CCT chaperon mod -5.1, MmCpn inh -2.3%, pAkt inh inactive, GRP78 ERSR act -2.7%, GLS inhibitor 5.01µM* and mIDH1 inhibitor 20.2%.
`Cc1ccc(C)c(CN2C[C@H](Sc3nc4ccccc4[nH]3)C[C@H]2C(=O)N2CCCN(C)CC2)c1` gave GRP78 ERSR act -5.1%.
O=C(CSc1nnc(-c2ccncc2)o1)Oc1ccccc1 was read as CCT chaperon mod 1.6, MmCpn inh 2.4%, pAkt inh -91.5%*, GRP78 ERSR act -3.7%, GLS inhibitor 8.7% and mIDH1 inhibitor -6.2%.
`COC(=O)c1cccc(NC(=O)c2ccc(OC)c(Cl)c2)c1` gave CCT chaperon mod -77.5*, MmCpn inh 1.6%, pAkt inh inactive, GRP78 ERSR act 0.4%, GLS inhibitor -4.8% and mIDH1 inhibitor -6.5%.
For c1cc(N2CCCCC2)nc(N2CCCCC2)n1 the results were CCT chaperon mod 0.5, pAkt inh inactive, GRP78 ERSR act 4.0%, GLS inhibitor -18.2% and mIDH1 inhibitor 2.2%.
For C/C=C/C=C/C(=O)N1CC2(CC(c3cccc(NC(=O)/C=C/C)c3)=NO2)C[C@@H]1C(N)=O (some centres not stated) the results were CCT chaperon mod -1.8, MmCpn inh -0.4%, pAkt inh inactive, GRP78 ERSR act -2.6%, GLS inhibitor -11.2% and mIDH1 inhibitor -11.7%.
O=C(CCNC(=O)Cn1cnc2ccccc2c1=O)NCC1COc2ccccc2O1 (configuration not stated) was read as CCT chaperon mod -1.1, MmCpn inh -0.4%, pAkt inh -107.0%*, GRP78 ERSR act -5.3%, GLS inhibitor inconclusive and mIDH1 inhibitor 10.6%.
COc1cc(OC)c(Nc2c3c(nc4nc(-c5cccs5)nn24)CCCC3)cc1Cl was read as GRP78 ERSR act 1.3%, GLS inhibitor 2.3% and mIDH1 inhibitor 31.6µM*.
For Cc1ccc(C)c(Oc2nnnn2-c2ccccc2)c1 the results were CCT chaperon mod 0.6, MmCpn inh 0.6%, pAkt inh -114.6%*, GRP78 ERSR act 3.5%, GLS inhibitor 2.0% and mIDH1 inhibitor 1.2%.
O=C(Nc1ccc2c(c1)oc1ccccc12)c1ccc2c(c1)OCO2 was read as CCT chaperon mod -2.6, MmCpn inh -9.9%, pAkt inh inactive, GRP78 ERSR act 7.6%, GLS inhibitor 4.5% and mIDH1 inhibitor 0.9%.
COc1ccccc1CN1CCCC(n2cc(C(=O)N3CCCCC3)nn2)C1 (configuration not stated) was read as GRP78 ERSR act -4.4%.
For O=C1C[C@@H](c2ccc(O)cc2)Oc2cc(O)cc(O)c21 the results were CCT chaperon mod -1.6, MmCpn inh -0.5%, pAkt inh inactive, GRP78 ERSR act 5.6%, GLS inhibitor 13.4% and mIDH1 inhibitor -5.4%.
`CC(C)N1CCc2c(sc(N)c2C#N)C1` gave CCT chaperon mod -0.4, MmCpn inh -0.5%, pAkt inh inactive, GRP78 ERSR act -2.3%, GLS inhibitor 14.1µM* and mIDH1 inhibitor 3.3%.
COCCN(C)C(=O)c1cnn(-c2ncc3c(n2)-c2ccccc2CCC3)c1C1CC1 was read as GRP78 ERSR act -0.6%.
For Cc1ccc2nc(SCC(=O)NCC3Cc4cccc(-c5nc(C)cnc5C)c4O3)[nH]c2c1 (configuration not stated) the results were GRP78 ERSR act -1.4%.
Screening COCC(=O)Nc1cc(C(=O)N2CCCC(C(N)=O)C2)cc2nc(-c3ccccc3)n(C)c12 (configuration not stated) returned GRP78 ERSR act -3.5%.

High-throughput results deposited in PubChem BioAssay by National Center for Advancing Translational Sciences (NCATS).
